Results as given in the antibiotic and cytotoxicity screens of Wong et al. (2023).
Hit rate of the full screen: of about 39,000 compounds, about 3,300 (8.5%) were called active. For the sample, actives were picked, then their nearest neighbours and some compounds at random.

system: HepG2; assay: cytotoxicity call (relative viability < 0.9); details: 10 µM

Row | SMILES | cytotoxicity call
1 | Cc1cc(C)nc(NC2=NCCN2)n1 | inactive
2 | C[C@@H](N)Cc1ccc2occc2c1 | inactive
3 | C=C(C)[C@H]1CN[C@H](C(=O)O)[C@@H]1CC(=O)O | inactive
4 | O=C1N[C@@H]2C(=C[C@H](O)[C@@H](O)[C@H]2O)c2cc3c(c(O)c21)OCO3 | active
5 | CCN(CC)C1CCCCC1 | inactive
6 | COc1ccc(OC)c(C(O)C(C)N)c1.Cl (configuration not stated) | active
7 | C[As](C)SC[C@H](NC(=O)CC[C@H](N)C(=O)O)C(=O)NCC(=O)O | inactive
8 | C=C1[C@@H](C)[C@H]2[C@H](Cc3ccccc3)NC(=O)[C@]23[C@H](OC(C)=O)/C=C/[C@](C)(O)C(=O)[C@@H](C)C/C=C/[C@H]3[C@@H]1O | active
9 | CC(C)C[C@H](NC(=O)[C@H](CO)NC(=O)CNC(=O)[C@H](CC(C)C)NC(=O)[C@H](CCC(=O)O)NC(=O)[C@H](Cc1ccc(O)cc1)NC(=O)[C@H](CO)NC(=O)[C@H](CC(N)=O)NC(=O)[C@H](Cc1ccccc1)NC(=O)[C@H](CO)NC(=O)[C@@H](N)CSSC[C@H](N)C(=O)N[C@@H](Cc1ccc(O)cc1)C(=O)NCC(=O)N[C@@H](CCCNC(=N)N)C(=O)N[C@@H](CCCCN)C(=O)N[C@@H](CCCCN)C(=O)N[C@@H](CCCNC(=N)N)C(=O)N[C@@H](CCCNC(=N)N)C(=O)N[C@@H](CCC(N)=O)C(=O)N[C@@H](CCCNC(=N)N)C(=O)N[C@@H](CCCNC(=N)N)C(=O)N[C@@H](CCCNC(=N)N)C(=O)O)C(=O)O | inactive
10 | O=C(O)/C=C/CO | inactive
11 | NCCc1ccc([N+](=O)[O-])cc1 | inactive
12 | CC=Cc1ccc2c(c1)OCO2 | inactive
13 | O=C1NC(=O)C(C2(O)C(=O)c3ccccc3C2=O)C(=O)N1 | inactive
14 | CCOC(OCC)P(=O)(O)CCCN | inactive
15 | C=C(C)C1Cc2c(ccc3c(=O)c4c(oc23)COc2cc(OC)c(OC)cc2-4)O1 (configuration not stated) | inactive
16 | CCOC(=O)[C@H]1[C@@H](C=C(C)C)C1(C)C | inactive
17 | [N-]=[N+]=NCc1ccccc1C[C@]1(C(=O)N2CCOCC2)N=C(c2ccc(OCCCO)cc2)O[C@H]1c1ccccc1N=[N+]=[N-] | active
18 | Nc1ccc(N2CCNCC2)cc1 | inactive
19 | Oc1ccccc1-c1ccccc1O | inactive
20 | C1CN2CN3CCN(CN1C3)C2 | inactive
21 | Cc1cc(O)c2c(=O)c3c(O)cc(O)c4c5c(O)cc(O)c6c(=O)c7c(O)cc(C)c8c1c2c(c34)c(c78)c65 | active
22 | CCC(=O)OC1CCC2C3CCC4=CC(=O)CCC4(C)C3CCC12C (configuration not stated) | inactive

Row | SMILES | cytotoxicity call
23 | O=C(O)Cc1cnc[nH]1 | inactive
24 | CN(C)C(=S)SSC(=S)N(C)C | active
25 | CC1(C)OCC2(CNC2)CO1 | inactive
26 | Cn1ncnc2c(=O)n(C)c(=O)nc1-2 | active
27 | FC(F)(F)c1nnc(N2CCNCC2)s1 | inactive
28 | CC(C)c1cc2c(c(O)c1O)C1(C(=O)O)CCCC(C)(C)C1CC2 (configuration not stated) | inactive
29 | C[C@@H]1CN([C@@H](C)CO)C(=O)CCCn2cc(nn2)CO[C@@H]1CN(C)C(=O)Oc1cccc2ccccc12 | inactive
30 | COc1ccc([C@@H](CN)C(C)C)cc1OC | inactive
31 | Oc1ccc(Cl)cc1 | inactive
32 | CCN1C[C@]2(OC(=O)c3ccccc3NC(C)=O)CC[C@@H](OC)[C@@]34[C@H]5C[C@@H]6[C@@H](OC)C[C@](O)([C@@H](C[C@@H]23)[C@@H]14)[C@]5(O)[C@H]6OC | inactive
33 | N=C(N)/N=C(\N)Nc1ccc(Cl)cc1 | inactive
34 | C=CCOC(=O)[C@@H]1[C@H](C(=O)OC)N(C)[C@@H](c2ccccc2)[C@]12C(=O)Nc1ccc(I)cc12 | inactive
35 | N=C(N)NO | inactive
36 | CC(C)[C@@]1(NC(=O)[C@@H]2C[C@@H]3c4cccc5[nH]cc(c45)C[C@H]3N(C)C2)O[C@@]2(O)[C@@H]3CCCN3C(=O)[C@H](Cc3ccccc3)N2C1=O | inactive
37 | C[C@@H]1CN([C@@H](C)CO)C(=O)CCCn2nncc2CO[C@@H]1CN(C)C(=O)Oc1cccc2ccccc12 | inactive
38 | O=C(O)C(Cl)Cl | inactive
39 | CC[n+]1c(-c2ccccc2)c2cc(N)ccc2c2ccc(N)cc21.[Br-] | active
40 | CC12CCC3C(CCC4CC(O)CCC43C)C1CCC2=O (configuration not stated) | inactive
41 | CNCC(=O)c1ccc(O)c(O)c1.Cl | inactive
42 | COc1ccc(OC(=O)N(C)C[C@H]2OCc3ccccc3-c3c(n(C)c4ccccc34)C(=O)N([C@H](C)CO)C[C@@H]2C)cc1 | inactive
43 | CCN1C(=O)/C(=C/c2ccc[nH]2)C(=O)NC1=S | inactive
44 | CCCCCCCCCCCCCC(=O)O[C@@H]1[C@@H](C)[C@@]2(O)[C@@H](C=C(CO)C[C@]3(O)C(=O)C(C)=C[C@@H]23)[C@@H]2C(C)(C)[C@]12OC(C)=O | active

Row | SMILES | cytotoxicity call
45 | CCNC1(c2cccs2)CCCCC1=O.Cl (configuration not stated) | inactive
46 | NCC(=O)c1ccccc1 | inactive
47 | c1cncc(N2CCNCC2)c1 | inactive
48 | COC(=O)C1CC(OC(C)=O)C(=O)C2C1(C)CCC1C(=O)OC(c3ccoc3)CC12C (configuration not stated) | inactive
49 | CC1(C)C(O)CC(=O)C2(C)C1CC(=O)C1(C)C2CCC2(C)C(c3ccoc3)OC(=O)C3OC321 (configuration not stated) | inactive
50 | CC(=O)Oc1ccc(Cl)c2cccnc12 | active
51 | O=C1C2CCN(CC2)C1(CO)CO | inactive
52 | COc1cccc(C2(O)CCCCC2CN(C)C)c1.Cl (configuration not stated) | inactive
53 | CC1CCC2(NC1)OC1CC3C4CCC5CC(O)CCC5(C)C4CCC3(C)C1C2C.Cl (configuration not stated) | inactive
54 | C[CH2][Hg][S]c1ccccc1C(=O)[O-].[Na+] | active
55 | COC(=O)C[C@@H]1CC[C@H]2NC[C@H](O)COC[C@@H]2O1 | inactive
56 | C=C(CCCCCCCCCCCCCCCC)OOC[C@@H](COP(=O)(ON)O[C@@H]1[C@H](O)[C@H](O)[C@@H](OP(=O)(O)ON)[C@H](OP(=O)(O)ON)[C@H]1O)OOC(=C)CC/C=C/C/C=C/C/C=C/C/C=C/CCCCC (some centres not stated) | active
57 | COc1cc2c(cc1O)CCNC2C (configuration not stated) | inactive
58 | C[C@@H]1C(=O)NC[C@@H]2CN(CC3CC3)C[C@@H]21 | inactive
59 | CC(C)c1cccc2c1OCC[C@H](N)[C@@H]2O | inactive
60 | NC1=NC(=O)N2C[C@@H]12 | inactive
61 | Cc1nc(-c2ccc(-c3ccc(C(=O)N4CCc5cc6c(cc54)C4(CCN(C)CC4)CO6)cc3)c(C)c2)no1 | active
62 | CNC(=O)Oc1ccc2c(c1)C1(C)CCN(C)C1N2C.O=S(=O)(O)O (configuration not stated) | active
63 | NC[C@@H](CS(=O)(=O)O)c1ccc(Cl)cc1 | inactive
64 | Nc1nnns1 | inactive
65 | CC1(C)C(=O)C2OC2C2(C)C1CC(O)C1(C)C2CCC2(C)C(c3ccoc3)OC(=O)C3OC321 (stereo not drawn) [1,2alpha-EPOXYDEACETOXYDIHYDROGEDUNIN ] | inactive
66 | Cc1cccc(CC2(N)CC2)c1 | inactive

Row | SMILES | cytotoxicity call
67 | C[N+](C)(C)CC(=O)[O-].Cl | inactive
68 | O=[N+]([O-])c1ccc(N(CCO)CCO)c2c1no[n+]2[O-] | active
69 | O=C1COC2(CNC2)CN1 | inactive
70 | CN1C(=O)NC(=O)/C(=C\c2ccc(O)cc2)C1=O | inactive
71 | Cn1ccnc1N1CCNCC1 | inactive
72 | CCn1cc(C(=O)[O-])c(=O)c2cc3c(cc21)OCO3.[K+] | inactive
73 | CC12CCC(=O)C=C1CCC1C2CCC2(C)C(O)CCC12 (configuration not stated) | inactive
74 | CN1CCc2cc3c(cc2C1O)OCO3.Cl (configuration not stated) | inactive
75 | C[C@]12CC[C@](C)(O1)[C@H](C(=O)O)[C@@H]2C(=O)O | inactive
76 | O=C(O)CN1C[C@@H]2C(NC(=O)c3ccno3)[C@H]2C1 (some centres not stated) | inactive
77 | NC[C@@H](CC(=O)O)c1ccc(Cl)cc1 | inactive
78 | COc1ccc(C=O)cc1 | inactive
79 | Cc1cc([C@@H](C#N)c2ccc(Cl)cc2)c(Cl)cc1NC(=O)c1cc(I)cc(I)c1O | inactive
80 | COC(=O)CC1=C(C(=O)OC)[C@]2(C(=O)Nc3ccccc32)C(C(=O)OC)C(=N)O1 (some centres not stated) | inactive
81 | CN1C(=O)[C@@]23C[C@]4([C@@]56C[C@]78SS[C@](CO)(C(=O)N7[C@@H]5Nc5ccccc56)N(C)C8=O)c5ccccc5N[C@H]4N2C(=O)[C@@]1(CO)SS3 | active
82 | N#Cc1cccnc1 | inactive
83 | CC1(C)CCNC1=O | inactive
84 | COc1ccc(Cc2nccc3cc(OC)c(OC)cc23)cc1OC.Cl | active
85 | CNCC(=O)c1ccc(O)cc1 | inactive
86 | CN1[C@@H]2CC[C@@H]1C[C@H](O)C2 (some centres not stated) | inactive
87 | C1CCC(NC2CCCCC2)CC1 | inactive
88 | OC1(c2cccnc2)CCNCC1 | inactive

Row | SMILES | cytotoxicity call
89 | CN1[C@@H]2CNc3ccccc3[C@@H]2[C@@H]1CO | inactive
90 | C[C@@H]1CN([C@@H](C)CO)C(=O)CCCn2nncc2CO[C@H]1CN(C)C(=O)Oc1ccc2ccccc2c1 | inactive
91 | O=c1n(Cl)c(=O)n(Cl)c(=O)n1Cl | inactive
92 | COCCCNC(=O)[C@H]1N[C@H]2C[C@@H]1C[C@@H]2F | inactive
93 | C[C@@H]1CC[C@@]2(OC1)O[C@H]1[C@@H](O)[C@H]3[C@H]4CC[C@H]5C[C@H](O[C@@H]6O[C@H](CO)[C@H](O[C@@H]7O[C@H](CO)[C@@H](O)[C@H](O[C@@H]8OC[C@@H](O)[C@H](O)[C@H]8O)[C@H]7O[C@@H]7O[C@H](CO)[C@H](O)[C@H](O[C@@H]8O[C@H](CO)[C@@H](O)[C@H](O)[C@H]8O)[C@H]7O)[C@H](O)[C@H]6O)[C@H](O)C[C@]5(C)[C@@H]4CC[C@]3(C)[C@H]1[C@@H]2C | inactive
94 | C[C@H]1CN([C@@H](C)CO)C(=O)CCCn2cc(nn2)CO[C@@H]1CN(C)C(=O)Oc1cccc2ccccc12 | inactive
95 | Cn1cc(C(=O)Nc2nn[nH]n2)c2ccccc21 | inactive
96 | COS(C)(=O)=O | inactive
97 | C[C@H]1CN([C@@H](C)CO)C(=O)CCCn2nncc2CO[C@@H]1CN(C)C(=O)Oc1cccc2ccccc12 | inactive
98 | CCCCC[C@H]1C(=O)O[C@H](C)[C@H](NC(=O)c2cccc(NC=O)c2O)C(=O)O[C@@H](C)[C@@H]1OC(=O)CC(C)C | active
99 | COc1cccc(-c2ccc3c(CCN)c[nH]c3c2)c1 | active
100 | CS(=O)(=O)C1C[C@H]2CC[C@@H](C1)N2 (some centres not stated) | inactive
101 | CCCCS(=O)(=O)N1C[C@H]2CNC[C@@H]2C1 | inactive
102 | CNC(C)(C)Cc1ccccc1.O=S(=O)(O)O | inactive
103 | CN1[C@@H]2C[C@@H](O)C[C@H]1[C@@H]1O[C@@H]12 | inactive
104 | C=CCc1ccc(OC)cc1 | active
105 | O=c1[nH]c2ccccc2n1CCCN1CCC(n2c(=O)[nH]c3cc(Cl)ccc32)CC1 | inactive
106 | CCC(=O)CCCCC[C@@H]1NC(=O)[C@H]2CCCCN2C(=O)[C@H]([C@H](C)CC)NC(=O)[C@H](Cc2cn(OC)c3ccccc23)NC1=O | active
107 | O.O=c1ccc2cc(OC3OC(CO)C(O)C(O)C3O)c(O)cc2o1 (configuration not stated) | inactive
